Laboratory results taken from PubChem BioAssay (EPA / NIEHS).
Values joined by “and” are separate entries in the source; they are usually repeats but may differ in a detail not shown here. Equal values may be shown once. Where a structure was tested more than once in an assay, its records may differ in their call. Active and inactive are the calls of the source. Rule for the calls: active = hit-call score of the fitted dose curve at least 0.9, where 1 is the maximum; inactive = score below 0.9.

Experiment: ATG_NF_kB_CIS: Attagene CIS-FACTORIAL HepG2 Assay for human Nuclear Factor Kappa B (NF-kB) (AID 2282991)
Settings: HepG2 Attagene cis-factorial NF-kB reporter mRNA; actives raise or lower the signal
Method: ATG_CIS is a cell-based, multiplexed-readout assay that uses HepG2, a human liver cell line, with measurements taken at 24 hours after chemical dosing in a 24-well plate.ATG_NF_kB_CIS is one of 52 assay component(s) measured or calculated from the ATG_CIS assay. It is designed to make measurements of mRNA induction, a form of inducible reporter, as detected with fluorescence intensity signals by Reverse transcription polymerase chain reaction (RT-PCR) and Capillary electrophoresis technology.Data from the assay component ATG_NF_kB_CIS was analyzed into 1 assay endpoint. This assay endpoint, ATG_NF_kB_CIS, was analyzed with bidirectional fitting relative to DMSO as the negative control and baseline of activity. Using a type of inducible reporter, measures of mRNA for gain or loss-of-signal activity can be used to understand the reporter gene at the transcription factor-level as they relate to the gene NFKB1. Furthermore, this assay endpoint can be referred to as a primary readout, because this assay has produced multiple assay endpoints where this one serves a reporter gene function. To generalize the intended target to other relatable targets, this assay endpoint is annotated to the dna binding intended target family, where the subfamily is NF-kappa B.
Human liver HepG2 cells are transiently transfected with multiple reporter transcription units (MRTUs) in 6-well plates using FuGene 6 reagent (Roche; 3 ml FuGene/1 mg DNA). The MRTU constructs are regulated by a cis-regulating element (promoter). […] A major difference between the CIS and TRANS system is that in CIS activities of endogenous TFs are measured, whereas the TRANS assay evaluates changes in activities of exogenous, chimeric NR-Gal4 proteins. […] At the end of 24 hour incubation, total RNA was isolated using TriZol reagent (Invitrogen). The isolated RNA is then reverse-transcribed using oligo(dT) primer and Mo-MLV reverse transcriptase (Invitrogen) with DNAse I (Ambion) treatment for 30 min. The one-tenth of the produced cDNA was amplified by PCR using Taq DNA polymerase (Invitrogen) and two reporter sequence-specific primers. The PCR products were fluorescently labeled by primer extension with 6-arboxyfluorescein (6-FAM) 5'-labeled reporter sequence-specific primer (2 min at 95 C, 20 s at 68 C and 10 min at 72 C) and these products were digested with 5U of HpaI (New England Biolabs) for 2h at 37 C. The fragments were purified using Qiaquick PCR columns (Qiagen), analyzed on an ABI 3130xL genetic analyzer (Applied Biosystems) with peak positions identified by using a set of X-rhodamine (ROX)-labeled MapMarker1000 molecular weight standards (BioVentures). The raw capillary electrophoresis data was processed using Attagraph software (Attagene).

Row | Compound | outcome | AC50
1 | O=S(=O)(O)CCC(F)(F)C(F)(F)C(F)(F)C(F)(F)C(F)(F)C(F)(F)F | inactive | –
2 | CCCCCCCCCCCCCCO | inactive | –
3 | O=C(O)c1cccc(C[C@@H]2COc3ccc(OCc4nc5cc(F)ccc5s4)cc3[C@@H]2O)c1 | – | 100 µM (active)
4 | CCCCCCCCCC | inactive | –
5 | OC(O)(C(F)C(O)(O)C(F)(F)F)C(F)(F)F | – | 16.6 µM (active) and 7.74 µM (active)
6 | NCC(F)(F)C(F)(F)C(F)(F)C(F)(F)F | inactive | –
7 | CCN(CC)C(=S)SSC(=S)N(CC)CC | – | 27.6 µM (active)
8 | S=P(N1CC1)(N1CC1)N1CC1 | inactive | –
9 | COc1cc(C(C)C)c2c(c1)S(=O)(=O)N(COc1cc(=O)n3cccc(OCCN4CCCCC4)c3n1)C2=O | – | 10.3 µM (active)
10 | OCCOCCOCCO | inactive | –
11 | NC(=O)NN=Cc1ccc([N+](=O)[O-])o1 | inactive | –
12 | CC[C@H](C)C(=O)O[C@H]1C[C@H](O)C=C2C=C[C@H](C)[C@H](CC[C@@H](O)C[C@@H](O)CC(=O)O)[C@H]21 | inactive | –
13 | CCCOc1ccc(S(=O)(=O)N2CCN(CC)CC2)cc1-c1nc2c(CC)n(Cc3ccccn3)nc2c(=O)[nH]1 | – | 51 µM (active)
14 | Cc1ccc(S(=O)(=O)NC(=O)NN2CCCCCC2)cc1 | inactive | –
15 | OCCC(F)(F)C(F)(F)C(F)(F)C(F)(F)F | inactive | –
16 | OC(CCl)CCl | inactive | –
17 | NC(N)=O | inactive | –
18 | OCc1c[nH]c2ccccc12 | inactive | 25.5 µM (active)
19 | CC(C)CC(C)O (stereo not given) | inactive | –
20 | O=C(Cl)C(F)(F)C(F)(F)C(F)(F)C(=O)Cl | inactive | –

Row | Compound | outcome | AC50
21 | OC(Cn1cncn1)(Cn1cncn1)c1ccc(F)cc1F | inactive | –
22 | FC(F)(F)C(F)(F)C(F)(F)C(F)(F)C(F)(F)C(F)(F)I | inactive | –
23 | COS(C)(=O)=O | inactive | –
24 | FC(F)C(F)(F)COCC1CO1 (stereo not given) | inactive | –
25 | Cn1c(=O)c2[nH]cnc2n(C)c1=O | inactive | –
26 | COc1cc2c(c(OC)c1OC)-c1ccc(OC)c(=O)cc1[C@@H](NC(C)=O)CC2 | inactive | –
27 | O=C(O)[C@H](O)[C@@H](O)C(=O)O | inactive | –
28 | C[Si](C)(C)C(F)(F)C(F)(F)C(F)(F)F | inactive | –
29 | Cc1nc(-c2ccccn2)ncc1C(=O)Nn1cc(C)c2cc(F)ccc21 | inactive | –
30 | c1ccc2c(c1)-c1cccc3c1c-2cc1ccccc13 | inactive | –
31 | C[C@@H](Oc1ccc(CNC(=O)c2cccnc2Oc2ccc3c(c2)OCO3)c(F)c1)C(=O)O | inactive | –
32 | NC(=O)N1c2ccccc2C=Cc2ccccc21 | inactive | –
33 | NNC(=O)c1ccncc1 | inactive | –
34 | CC(C)CCCCCCOC(=O)C1CCCCC1C(=O)OCCCCCCC(C)C (stereo not given) | inactive | –
35 | OCc1ccccc1 | inactive | –
36 | CCCCCCOC(=O)CC(CC(=O)OCCCCCC)(OC(=O)CCC)C(=O)OCCCCCC | inactive | –
37 | O=C(N[C@H](CO)[C@H](O)c1ccc([N+](=O)[O-])cc1)C(Cl)Cl | inactive | –
38 | FC(F)(F)COC(OCC(F)(F)F)OCC(F)(F)F | inactive | –
39 | C=CCc1cc(S(=O)(=O)c2ccc(O)c(CC=C)c2)ccc1O | inactive | –
